An excerpt weighted towards active compounds, which were near 3.1% of everything screened.
S16 viability = S16 Schwann cell cytotoxicity | S16 Pmp22-F2sN Schwann cells viability, CellTiter-Glo, 24 h | Potency, µM (titrated, usually from 57.5 µM), usual class: cytotoxic | 43,000 compounds, 0.48% hits; also: nearly all actives have a fitted effect of over 65% in size
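S16 Schwann cells carrying the Pmp22-F2sN reporter, seeded in 1536-well format, were exposed to library compounds for 24 h at 37C. Viability was read as CellTiter-Glo luminescence after 15 min at room temperature.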
OvCa metastasis = inhibitors of ovarian cancer cell adhesion and invasion in omental model; SKOV3ip1-GFP adhesion/invasion on 3D omental model, fluorescence; 46,000 compounds, 0.1% hits; Potency, µM (doses to about 45.8 µM), hits mostly inhibitors; AID 1963576; also: nearly all actives have a fitted effect of over 65% in size
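Primary human omental fibroblast/mesothelial 3D culture pre-formed 48 h. SKOV3ip1-GFP cells added with compounds (0.36-46 umol/L), incubated 2 h RT/16 h 37 C, fixed; GFP cells quantified at 488/509 nm.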
mTORC1 inh = mTORC1 pathway inhibition measured by phospho-rpS6 | Tsc2-/- p53-/- MEF, phospho-rpS6 immunofluorescence/PI, 24 h | Potency, µM (top dose mostly 38.3 µM), actives largely listed as inhibitors | 44,000 compounds, 0.78% hits; also: nearly all actives have a fitted effect of over 50% in size
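Cell-based qHTS: Tsc2-/- p53-/- MEF, 24 h cpd, 37 °C; fix/perm, anti-phospho-S6 Alexa-488 + PI; Acumen 488 nm scan; pS6/PI ratio, % positive cells; rapamycin 7.5 nM = inhibition ref; PI count = viability.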
PMP22 txn prim = modulators of PMP22 gene transcription in S16 Schwann cells; Potency, µM (series often up to 57.5 µM), most hits filed as inhibitors; S16 Pmp22-F2sN Schwann cells, FLuc/NLuc coincidence luminescence, 24 h; 43,000 compounds, 2% hits; active = clear falling dose curves in both reporters; inconclusive = both reporters move, but less clearly or upward; inactive = either reporter flat; the % is the NLuc reporter signal
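qHTS, 1536-well. Cells seeded, compounds added by pin tool, 24 h 37C. Nano-Glo reagent 1 (lysis/FLuc), 10 min RT, read; Stop&Glo, 10 min RT, read NLuc.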
p53null 32C kill = p53 null cell cytotoxicity, permissive temperature. H1299-neo p53 null cells, ATP luminescence, 24 h, 32C. Potency, µM (top dose mostly 46.1 µM), actives largely listed as cytotoxic. 55,000 compounds, 0.62% hits; also: nearly all actives have a fitted effect of over 55% in size
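H1299-neo, 600 cells/well; overnight 37C; cpd up to 46 uM, 24 h at 32C; ATPlite luminescence after 20 min RT; normalized to DMSO (0%) and tamoxifen 100 uM (100% kill); Hill-fit AC50.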
p53null 39C tox = p53 null cell cytotoxicity, nonpermissive temperature. H1299 p53-null (neo) cells, 39C, ATPlite viability, 24 h. Potency, µM (doses to about 46.1 µM), usual class: cytotoxic. 55,000 compounds, 0.97% hits. AID 904; also: nearly all actives have a fitted effect of over 50% in size
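Concentration-response (up to 46 uM) was run for 24 h at the nonpermissive 39C on H1299-p53A138V or H1299-neo cells. ATP content was measured with ATPlite luminescence. AC50 values were Hill-modeled after normalizing between DMSO and 100 uM tamoxifen killing.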
NLuc sat counter = counter-screen for PMP22 expression modulators: NanoLuc inhibition, saturating substrate; shares compounds with PMP22 txn prim; Potency, µM (titrated, usually from 57.5 µM), most hits filed as inhibitors; Secreted NLuc enzyme (filtered S16 cell medium), Nano-Glo luminescence; 690 compounds, 4% hits
NLuc Km ctr = counter-screen for PMP22 expression modulators: NanoLuc inhibition at Km. shares compounds with PMP22 txn prim. secreted NLuc enzyme, coelenterazine luminescence, Km conditions. Potency, µM (doses to about 57.5 µM), actives largely listed as inhibitors. 690 compounds, 5% hits. AID 1508639
FLuc counter = inhibits firefly luciferase, PMP22 counter-screen; shares compounds with PMP22 txn prim; AID 1508640; Potency, µM (doses to about 57.5 µM), actives largely listed as inhibitors; purified P. pyralis FLuc, luminescence, 10 min; 690 tested, under 10 active
Target sequence (P08659 whole entry, looked up): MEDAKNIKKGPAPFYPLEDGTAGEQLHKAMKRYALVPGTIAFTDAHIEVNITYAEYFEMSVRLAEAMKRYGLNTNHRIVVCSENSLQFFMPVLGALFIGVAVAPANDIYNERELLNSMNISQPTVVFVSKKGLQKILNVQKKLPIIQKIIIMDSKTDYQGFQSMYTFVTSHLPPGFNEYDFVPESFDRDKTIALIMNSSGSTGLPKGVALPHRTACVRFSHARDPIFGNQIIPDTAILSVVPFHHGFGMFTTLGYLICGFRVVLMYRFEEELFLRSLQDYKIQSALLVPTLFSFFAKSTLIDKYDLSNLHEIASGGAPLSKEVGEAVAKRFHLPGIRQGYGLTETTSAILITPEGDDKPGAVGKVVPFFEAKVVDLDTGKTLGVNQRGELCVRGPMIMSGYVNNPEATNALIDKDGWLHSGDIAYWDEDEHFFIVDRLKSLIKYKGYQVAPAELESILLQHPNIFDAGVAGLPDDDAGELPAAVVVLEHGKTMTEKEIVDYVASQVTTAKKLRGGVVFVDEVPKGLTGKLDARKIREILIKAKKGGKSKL
S16 viab conf = confirmation of cytotoxicity in S16 Pmp22-F2sN Schwann cells (luciferase reporters placed in the Pmp22 gene). AID 1508641. S16 Schwann cells viability, CellTiter-Glo ATP luminescence, 24 h. Potency, µM (series often up to 57.5 µM), actives largely listed as cytotoxic. shares compounds with PMP22 txn prim. 690 compounds, 7% hits
PMP22 txn conf = PMP22 transcription modulation, confirmatory; 690 compounds, 22% hits; Potency, µM (titrated, usually from 57.5 µM), usual class: inhibitors; shares compounds with PMP22 txn prim; AID 1508646; S16 Schwann cells Pmp22-F2sN, dual luciferase, 24 h; active = clear falling dose curves in both reporters; inconclusive = both reporters move, but less clearly or upward; inactive = either reporter flat; the % is the FLuc reporter signal
Large screens that a line does not name were inactive (follow-up assays come after a bar, where shown). Unless noted, calls follow the shape of the dose curve; as a rule, active = well fitted curve in the direction sought with a large enough effect; inconclusive = small, poorly fitted or top-dose-only effect, or another doubt; inactive = no such curve, though single readings can be large; an effect the other way counts as inactive or inconclusive.

Cc1cccc(OCC(=O)Nc2ccc3c(c2)N(C)C(=O)c2ccccc2S3)c1	S16 viability inconclusive, OvCa metastasis inconclusive, PMP22 txn prim inconclusive
Cc1ccc(CSc2nc3ccc(NC(=O)COc4ccc(F)cc4)cc3s2)cc1	none
COc1ccccc1N1CCN(CCCNC(=O)c2nnc(Cc3c(F)cccc3Cl)o2)CC1	PMP22 txn prim 13µM | NLuc sat counter inactive | NLuc Km ctr inactive | FLuc counter inactive | S16 viab conf inactive | PMP22 txn conf inactive
COc1ccc(NC(=O)CCCn2c(=O)c3cccn3c3cccnc32)cc1Cl	PMP22 txn prim 15µM | NLuc sat counter inactive | NLuc Km ctr inactive | FLuc counter inactive | S16 viab conf inactive | PMP22 txn conf inactive
O=C(Nc1ncc(-c2cc(C(F)F)nn2-c2c(Cl)cccc2Cl)s1)C1CC1	none (no result: S16 viability, mTORC1 inh, PMP22 txn prim, p53null 32C kill, p53null 39C tox)
CCNc1cc(NC2CCC(O)CC2)nc(Nc2ccc3c(ccn3Cc3ccccc3)c2)n1 (stereo unspecified)	none (no result: S16 viability, mTORC1 inh, PMP22 txn prim, p53null 32C kill, p53null 39C tox)
Cc1ccc(-c2c(C)n3c4c(=O)n(C)c(=O)n(C)c4nc3n2-c2cccc(O)c2)cc1	PMP22 txn prim 16µM, p53null 32C kill inconclusive, p53null 39C tox inconclusive | NLuc sat counter inconclusive | NLuc Km ctr inconclusive | FLuc counter inactive | S16 viab conf inactive | PMP22 txn conf inconclusive
Cc1cccc(NC(=O)Cn2c(=O)n(CCc3ccccc3)c(=O)c3ccccc32)c1	PMP22 txn prim inconclusive
Cc1cccc(N2CCN(C(=O)C3CCN(S(=O)(=O)c4ccc5c(c4)oc(=O)n5C)CC3)CC2)c1C	PMP22 txn prim 20µM | NLuc sat counter inactive | NLuc Km ctr inactive | FLuc counter inactive | S16 viab conf inactive | PMP22 txn conf inactive
CCCCC(=O)O[C@]1(C(=O)CO)[C@@H](C)C[C@H]2[C@@H]3CCC4=CC(=O)C=C[C@]4(C)[C@@]3(F)[C@@H](O)C[C@@]21C	none (no result: S16 viability, mTORC1 inh, PMP22 txn prim, p53null 32C kill, p53null 39C tox)
Cc1ccccc1S(=O)(=O)Cc1ccc(C(=O)NCc2ccccc2Cl)o1	PMP22 txn prim inconclusive | NLuc sat counter inactive | NLuc Km ctr inactive | FLuc counter inconclusive | S16 viab conf inactive | PMP22 txn conf inactive
Cc1cccc(OCC(=O)Nc2ccc3nc(SCc4ccccc4)sc3c2)c1	PMP22 txn prim 16µM, p53null 39C tox inconclusive | NLuc sat counter inactive | NLuc Km ctr inactive | FLuc counter inactive | S16 viab conf inactive | PMP22 txn conf inconclusive
COc1ccccc1CNC(=O)CCCCn1c(=O)c2ccccc2n(Cc2ccccc2F)c1=O	PMP22 txn prim inconclusive
OC[C@H](Cc1ccccc1)Nc1nc(Oc2ccc3c(c2)CCC3)nc2c1ncn2Cc1ccc(-c2ccccc2)cc1	none (no result: S16 viability, mTORC1 inh, PMP22 txn prim, p53null 32C kill, p53null 39C tox)
